Test results taken from PubChem BioAssay AID1159580 (chemical genetic matrix, 2015).
Several values for one entry are separate records, joined by “and”; a condition that tells them apart may be missing. Identical values can stand only once. Screen size: about 5,500 compounds; about 2,000 (36%) were called active. Another 18% or so got no clear call; they are omitted. Cut-off read from the data, not from the text of the source: active = normalized growth mostly below about 0.91 (no sharp cut-off); inconclusive = no clear call, values can overlap the other calls; inactive = mostly above about 0.92. The list shows a part of the results.

Experiment: chemical genetic growth profiling, strain panel (AID 1159580);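 note: tested at 20 µM; growth read once vehicle control cultures reached saturation at 30 °C; 1 = growth at the plate median or of vehicle wells; lower values mean less growth of the strain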
Conditions: S. cerevisiae deletion strains, growth OD

Measured: normalized growth

CN(C)N=Nc1nc[nH]c1C(N)=O
inactive: locus YAL013W, strain DEP1, stronger effect = lower value 1.01 | locus YAL021C, strain ccr4, stronger effect = lower value 0.968 | locus YAL026C, strain drs2, stronger effect = lower value 1 | locus YAL030W, strain snc1, stronger effect = lower value 0.976 | locus YBL061C, strain skt5, stronger effect = lower value 0.976 | locus YBR009C, strain hhf1, stronger effect = lower value 1.02 | locus YBR021W, strain FUR4, stronger effect = lower value 1.02 | locus YBR023C, strain chs3, stronger effect = lower value 0.982 | locus YBR171W, strain sec66, stronger effect = lower value 0.969 | locus YBR229C, strain ROT2, stronger effect = lower value 1.01 | locus YBR231C, strain swc5, stronger effect = lower value 0.985 | locus YBR279W, strain paf1, stronger effect = lower value 0.966 | locus YCL011C, strain gbp2, stronger effect = lower value 0.953 | locus YCL016C, strain dcc1, stronger effect = lower value 0.957 | locus YCL029C, strain bik1, stronger effect = lower value 1 | locus YCL061C, strain MRC1, stronger effect = lower value 0.992 | locus YCL069W, strain vba3, stronger effect = lower value 0.984 | locus YCR088W, strain abp1, stronger effect = lower value 0.968 | locus YDL005C, strain med2, stronger effect = lower value 0.965 | locus YDL035C, strain GPR1, stronger effect = lower value 1.02 | locus YDL040C, strain nat1, stronger effect = lower value 0.979 | locus YDL074C, strain BRE1, stronger effect = lower value 1.01 | locus YDL101C, strain DUN1, stronger effect = lower value 1.01 | locus YDL134C, strain PPH21, stronger effect = lower value 1.02 | locus YDL185W, strain tfp1, stronger effect = lower value 0.997 | locus YDL192W, strain arf1, stronger effect = lower value 0.996 | locus YDR001C, strain nth1, stronger effect = lower value 0.975 | locus YDR069C, strain doa4, stronger effect = lower value 0.976 | locus YDR101C, strain arx1, stronger effect = lower value 1.01 | locus YDR137W, strain rgp1, stronger effect = lower value 0.975 | locus YDR150W, strain NUM1, stronger effect = lower value 1.01 | locus YDR159W, strain sac3, stronger effect = lower value 1.02 | locus YDR162C, strain NBP2, stronger effect = lower value 1.03 | locus YDR195W, strain ref2 1.01 | locus YDR297W, strain sur2, stronger effect = lower value 0.966 | locus YDR318W, strain mcm21, stronger effect = lower value 1 | locus YDR334W, strain swr1, stronger effect = lower value 0.949 | locus YDR335W, strain msn5, stronger effect = lower value 0.965 | locus YDR388W, stronger effect = lower value 0.992 | locus YDR392W, strain spt3, stronger effect = lower value 0.918 | locus YDR502C, strain sam2, stronger effect = lower value 1.01 | locus YEL003W, strain gim4, stronger effect = lower value 0.977 | locus YEL037C, strain rad23, stronger effect = lower value 0.985 | locus YEL061C, strain CIN8 (second series), stronger effect = lower value 0.98 | locus YEL061C, strain CIN8, stronger effect = lower value 1.01 | locus YER015W, strain faa2, stronger effect = lower value 0.981 | locus YER016W, strain bim1, stronger effect = lower value 0.98 | locus YER110C, stronger effect = lower value 0.995 | locus YER111C, strain swi4, stronger effect = lower value 0.987 | locus YER155C, strain BEM2 (second series), stronger effect = lower value 0.998 | locus YER155C, strain BEM2, stronger effect = lower value 1 | locus YER167W, strain BCK2, stronger effect = lower value 1.02 | locus YFR010W, strain ubp6, stronger effect = lower value 0.987 | locus YGL078C, strain dbp3, stronger effect = lower value 0.999 | locus YGL086W, strain mad1, stronger effect = lower value 1.01 | locus YGL167C, strain pmr1, stronger effect = lower value 0.981 | locus YGL173C, strain kem1, stronger effect = lower value 0.961 | locus YGL227W, strain vid30, stronger effect = lower value 0.979 | locus YGL240W, strain doc1, stronger effect = lower value 0.951 | locus YGL248W, strain PDE1, stronger effect = lower value 1.01 | locus YGL253W, strain hxk2, stronger effect = lower value 0.953 | locus YGR078C, strain PAC10, stronger effect = lower value 1 | locus YGR135W, strain pre9, stronger effect = lower value 1 | locus YGR252W, strain gcn5, stronger effect = lower value 1.05 | locus YHR013C, strain ard1, stronger effect = lower value 0.965 | locus YHR027C, strain rpn1, stronger effect = lower value 0.967 | locus YHR030C, strain SLT2, stronger effect = lower value 1.01 | locus YHR079C, strain IRE1 (second series), stronger effect = lower value 1 | locus YHR079C, strain IRE1, stronger effect = lower value 1.02 | locus YHR094C, strain hxt1, stronger effect = lower value 0.999 | locus YHR129C, strain ARP1, stronger effect = lower value 1.01 | locus YHR142W, strain chs7, stronger effect = lower value 0.926 | locus YHR200W, strain rpn10, stronger effect = lower value 1.01 | locus YIL066C, strain RNR3, stronger effect = lower value 1.01 | locus YIL073C, strain SPO22, stronger effect = lower value 1.02 | locus YIL125W, strain kgd1, stronger effect = lower value 0.995 | locus YIR030C, strain dcg1, stronger effect = lower value 1.01 | locus YJL092W, strain hpr5, stronger effect = lower value 0.984 | locus YJL095W, strain BCK1 (second series), stronger effect = lower value 0.966 | locus YJL095W, strain BCK1, stronger effect = lower value 1.01 and 1.03 | locus YJL115W, strain asf1, stronger effect = lower value 0.968 | locus YJL129C, strain trk1, stronger effect = lower value 0.958 | locus YJL134W, strain LCB3, stronger effect = lower value 1 | locus YJL154C, strain vps35, stronger effect = lower value 0.954 | locus YJL164C, strain tpk1, stronger effect = lower value 0.989 | locus YJL166W, strain qcr8, stronger effect = lower value 0.936 | locus YJL168C, strain set2, stronger effect = lower value 1.01 | locus YJL187C, strain SWE1 (second series), stronger effect = lower value 1.02 | locus YJL187C, strain SWE1, stronger effect = lower value 0.993 | locus YJR043C, strain POL32, stronger effect = lower value 1.03 | locus YJR066W, strain TOR1, stronger effect = lower value 1 | locus YJR075W, strain HOC1, stronger effect = lower value 1.01 | locus YKL009W, strain mrt4, stronger effect = lower value 1 | locus YKL068W, stronger effect = lower value 0.997 | locus YKL085W, strain MDH1 (second series), stronger effect = lower value 0.999 | locus YKL085W, strain MDH1, stronger effect = lower value 0.999 | locus YKL160W, strain elf1, stronger effect = lower value 0.931 | locus YKR001C, strain vps1, stronger effect = lower value 1 | locus YKR026C, strain gcn3, stronger effect = lower value 0.975 | locus YKR091W, strain srl3, stronger effect = lower value 0.97 | locus YLL001W, strain dnm1, stronger effect = lower value 0.916 | locus YLL026W, stronger effect = lower value 0.987 | locus YLL041C, strain sdh2, stronger effect = lower value 0.987 | locus YLR027C, strain aat2, stronger effect = lower value 0.991 | locus YLR039C, strain RIC1, stronger effect = lower value 1.04 | locus YLR058C, strain SHM2, stronger effect = lower value 1.02 | locus YLR102C, strain apc9, stronger effect = lower value 0.999 | locus YLR113W, strain HOG1, stronger effect = lower value 1.06 | locus YLR221C, strain rsa3, stronger effect = lower value 0.956 | locus YLR258W, strain gsy2, stronger effect = lower value 0.979 | locus YLR262C, strain YPT6 (second series), stronger effect = lower value 0.97 | locus YLR262C, strain YPT6, stronger effect = lower value 1.02 | locus YLR268W, strain sec22, stronger effect = lower value 1.01 | locus YLR320W, strain mms22, stronger effect = lower value 0.941 | locus YLR330W, strain CHS5, stronger effect = lower value 1.01 | locus YLR342W, strain FKS1 (second series), stronger effect = lower value 1.01 | locus YLR342W, strain FKS1, stronger effect = lower value 0.974 | locus YLR357W, strain rsc2, stronger effect = lower value 0.965 | locus YLR370C, strain arc18, stronger effect = lower value 0.973 | locus YLR371W, strain rom2, stronger effect = lower value 1 | locus YLR384C, strain iki3, stronger effect = lower value 0.985 | locus YLR418C, strain cdc73, stronger effect = lower value 1.03 | locus YML016C, strain PPZ1, stronger effect = lower value 1.01 | locus YML032C, strain rad52, stronger effect = lower value 0.993 | locus YML120C, strain ndi1, stronger effect = lower value 0.925 | locus YML124C, strain tub3, stronger effect = lower value 1 | locus YMR058W, strain fet3, stronger effect = lower value 0.979 | locus YMR078C, strain ctf18, stronger effect = lower value 0.999 | locus YMR125W, strain sto1, stronger effect = lower value 0.935 | locus YMR129W, stronger effect = lower value 0.992 | locus YMR205C, strain PFK2, stronger effect = lower value 0.927 | locus YMR223W, strain ubp8, stronger effect = lower value 0.988 | locus YMR231W, strain pep5, stronger effect = lower value 0.993 | locus YMR263W, strain SAP30, stronger effect = lower value 1.02 | locus YMR307W, strain GAS1, stronger effect = lower value 1.07 | locus YNL067W, strain RPL9B, stronger effect = lower value 1.01 | locus YNL071W, strain lat1, stronger effect = lower value 0.986 | locus YNL153C, strain GIM3, stronger effect = lower value 1 | locus YNL183C, strain NPR1, stronger effect = lower value 0.986 | locus YNL209W, strain ssb2, stronger effect = lower value 0.976 | locus YNL233W, strain BNI4, stronger effect = lower value 1 | locus YNL248C, strain rpa49, stronger effect = lower value 0.968 | locus YNL250W, strain rad50, stronger effect = lower value 0.979 | locus YNL271C, strain bni1, stronger effect = lower value 0.995 | locus YNL298W, strain CLA4, stronger effect = lower value 0.999 | locus YNL307C, strain MCK1, stronger effect = lower value 0.996 | locus YNL322C, strain KRE1 (second series), stronger effect = lower value 0.974 | locus YNL322C, strain KRE1, stronger effect = lower value 1.01 | locus YNR049C, strain mso1, stronger effect = lower value 0.967 | locus YNR052C, strain pop2, stronger effect = lower value 1 | locus YOL006C, strain TOP1, stronger effect = lower value 1.06 | locus YOL012C, strain htz1 0.752 | locus YOL147C, strain pex11, stronger effect = lower value 0.998 | locus YOR001W, strain rrp6, stronger effect = lower value 1.01 | locus YOR061W, strain CKA2, stronger effect = lower value 1.01 | locus YOR069W, strain VPS5, stronger effect = lower value 1 | locus YOR070C, strain gyp1, stronger effect = lower value 0.993 | locus YOR080W, strain dia2, stronger effect = lower value 0.973 | locus YOR083W, strain WHI5, stronger effect = lower value 0.936 | locus YOR106W, strain vam3, stronger effect = lower value 0.932 | locus YOR136W, strain idh2, stronger effect = lower value 1.01 | locus YOR144C, strain elg1, stronger effect = lower value 1.01 | locus YOR184W, strain ser1, stronger effect = lower value 1.01 | locus YOR231W, strain MKK1, stronger effect = lower value 1.02 | locus YOR265W, strain rbl2, stronger effect = lower value 0.977 | locus YOR270C, strain vph1, stronger effect = lower value 0.988 | locus YOR290C, strain snf2, stronger effect = lower value 0.943 | locus YOR316C, strain cot1, stronger effect = lower value 0.997 | locus YPL051W, strain arl3, stronger effect = lower value 0.973 | locus YPL055C, strain LGE1, stronger effect = lower value 1.02 | locus YPL078C, strain atp4, stronger effect = lower value 0.928 | locus YPL106C, strain sse1, stronger effect = lower value 0.942 | locus YPL240C, strain hsp82, stronger effect = lower value 1 | locus YPL241C, strain CIN2, stronger effect = lower value 1.01 | locus YPL256C, strain CLN2, stronger effect = lower value 1.04 | locus YPR119W, strain clb2, stronger effect = lower value 0.995 | locus YPR141C, strain kar3, stronger effect = lower value 0.987 | locus YPR163C, strain tif3, stronger effect = lower value 1 | locus YPR167C, strain met16, stronger effect = lower value 1 | strain wtn01, stronger effect = lower value 0.995
